High-throughput results: PubChem BioAssay, Buhrlage Lab, Dana-Farber Cancer Institute and Novartis Institutes for BioMedical Research (Cambridge, Mass)
USP17 inh = blocks human USP17 ubiquitin-rhodamine cleavage; A8MUK1; 6.5% of 47,000 active; purified USP17, Ub-rhodamine cleavage fluorescence, 3 h; inhibition, % at 50 µM
USP30 inh = inhibitors of human USP30 deubiquitinase; Q70CQ3; purified USP30, Ub-rhodamine cleavage fluorescence; inhibition, % at 25 µM; 5.3% of 47,000 active; AID 1645860
USP10 inh = blocks human USP10 ubiquitin-rhodamine cleavage; Q14694; inhibition, % at 20 µM; purified USP10, Ub-rhodamine fluorescence, 60 min; 1.1% of 47,000 active
USP8 inh = human USP8 deubiquitinase inhibition | inhibition, % at 20 µM | P40818 | 4.2% of 47,000 active | purified USP8, Ub-rhodamine cleavage fluorescence, 30 min | AID 1645853
USP7 block = inhibitors of human USP7 deubiquitinase | 0.3% of 47,000 active | inhibition, % at 20 µM | AID 1645854 | purified USP7, Ub-rhodamine cleavage fluorescence
UCHL1 inh = blocks human UCHL1 ubiquitin-rhodamine cleavage | 0.2% of 47,000 active | P09936 | inhibition, % at 20 µM | purified UCHL1, Ub-rhodamine cleavage fluorescence
Of the large screens only hits and unclear results are named; the others gave an inactive call. This is a sample that favours compounds with a hit; in the whole collection about 12% have one here. No stated cut-off is given here; in the data, active means inhibition above about 30%; inactive means the rest.

O=C1CSC(c2ccc(F)cc2)c2c(n(C3CCCCCC3)[nH]c2=O)N1 (stereo not drawn)	USP30 inh 30, USP8 inh 83
CC(C)c1cc2c(c(O)c1O)[C@@]1(C(=O)O)CCCC(C)(C)[C@@H]1CC2	USP17 inh 79, USP30 inh 57
CC(C)c1cc2c(c(O)c1O)C1(C(=O)O)CCCC(C)(C)C1CC2 (stereo not drawn)	USP17 inh 88, USP30 inh 81
CCOc1ccccc1C1SCC(=O)Nc2c1c(=O)[nH]n2C1CCCCCC1 (stereo not drawn)	none
CCCC1Cc2cc3c(c(O)c2C(=O)O1)-c1c(c(OC)c2oc4c(O[C@H]5C[C@H](O)[C@H](O[C@H]6C[C@H](O)[C@H](O[C@H]7C[C@H](OC)[C@H](O)C(C)O7)C(C)O6)C(C)O5)ccc(O)c4c(=O)c2c1O)[C@H](O)[C@@H]3O (stereo partly drawn)	USP17 inh 37
O=C(CN1CC=C(c2ccccc2)CC1)Nc1ccc2c(c1)OCO2	none
Cc1cccc(C2(c3cccc(C)c3)OCCN(C)C2C)c1 (stereo not drawn)	none
CC(C)=CCCC1(C)C=Cc2c(O)c3c(c(CC=C(C)C)c2O1)O[C@]12C(=C[C@@H]4CC1C(C)(C)O[C@@]2(C/C=C(/C)C(=O)O)C4=O)C3=O (stereo partly drawn)	USP17 inh 82, USP30 inh 37, USP10 inh 75, USP8 inh 70, USP7 block 84, UCHL1 inh 64
O=C(c1cc(Cl)c(Cl)[nH]1)c1cc(Cl)cc(Cl)c1O	USP10 inh 40
O=C1CSC(c2ccc(Cl)cc2)c2c(n(C3CCCC3)[nH]c2=O)N1 (stereo not drawn)	none
Oc1ccc2cc(Br)ccc2c1CN1CC=C(c2ccccc2)CC1	USP8 inh 44
Cn1cc(CN2C[C@H](OCc3cccnc3)[C@H]3OCCC[C@H]32)cn1	none
COc1ccc(OC)c(-c2c(C#N)c(C)nc3c2N2CCC3CC2)c1	USP17 inh 49, USP30 inh 43
CC1(C)CC(n2[nH]c(=O)c3c2NC(=O)CSC3c2ccccc2)CCO1 (stereo not drawn)	USP30 inh 33
COc1ccc(C2SCC(=O)Nc3c2c(=O)[nH]n3C2CCCCC2)cc1 (stereo not drawn)	USP17 inh 68
Cc1cc(CN2C[C@H](OCc3ccncc3)[C@H]3OCCC[C@H]32)no1	none
